# Screening results (PubChem BioAssay)
# The list is not random: actives were taken first. Their share in the collection is about 12%.
# JMJD2A Tudor inh = JMJD2A Tudor domain (human) inhibition; 390,000 compounds, 4.4% hits; Potency, µM (top dose mostly 114 µM), without a hit: at the highest dose activity change, negative = inhibition, actives largely listed as inhibitors; AlphaScreen JMJD2A-Tudor / H3K4me3 peptide binding; further: on the % scale 0 is the no-effect control and ±100 the full control effect; nearly all actives have a fitted effect of over 50% in size
# L3MBTL1 block = inhibitors of human L3MBTL1. AlphaScreen L3MBTL1–H3K9me1 peptide binding. Potency, µM (doses to about 57.1 µM), without a hit: top-dose activity, negative = inhibition, usual class: inhibitors. 230,000 compounds, 0.66% hits. Q9Y468; further: on the % scale 0 is the no-effect control and ±100 the full control effect; nearly all actives have a fitted effect of over 60% in size
#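 Read-out is AlphaScreen signal from streptavidin donor and nickel chelate acceptor beads (10 ug/mL final each) bridging L3MBTL1 (50 nM) and biotinylated K9-monomethylated H3(1-15) peptide (75 nM), after 30 min compound exposure at room temperature.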
# BAZ2B block = blocks human BAZ2B | Q9UIF8 | Potency, µM (doses to about 114 µM), for inactives: top-dose activity change, negative = inhibition, usual class: inhibitors | 360,000 compounds, 4.4% hits | AID 504333 | AlphaScreen BAZ2B-H3K14Ac peptide displacement; further: on the % scale 0 is the no-effect control and ±100 the full control effect; nearly all actives have a fitted effect of over 60% in size
#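 Protein-peptide AlphaScreen: BAZ2B 50 nM, b-H3K14Ac 50 nM, 1x PBS pH 7.4 + 0.01% Tween-20. Preincubation 30 min RT; cpd 30 min RT (top 110 uM); beads 20 min RT, light-protected.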
# G9a block = inhibitors of human histone lysine methyltransferase G9a. G9a H3K9 monomethylation, AlphaScreen, 2 h. Potency, µM (top dose mostly 102 µM), for inactives: at the highest dose activity, negative = inhibition, hits mostly inhibitors. 350,000 compounds, 8.8% hits. AID 504332; further: on the % scale 0 is the no-effect control and ±100 the full control effect; nearly all actives have a fitted effect of over 75% in size
# Target sequence (Q96KQ7 913-1193 limits assumed): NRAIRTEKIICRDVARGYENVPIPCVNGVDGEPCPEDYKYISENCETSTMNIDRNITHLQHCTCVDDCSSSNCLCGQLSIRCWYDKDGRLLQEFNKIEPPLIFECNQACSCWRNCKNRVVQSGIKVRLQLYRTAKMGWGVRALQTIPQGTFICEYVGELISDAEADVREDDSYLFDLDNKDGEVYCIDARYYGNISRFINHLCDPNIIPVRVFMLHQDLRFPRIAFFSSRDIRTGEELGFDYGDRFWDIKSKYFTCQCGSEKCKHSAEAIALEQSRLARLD
#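 Compounds were preincubated with 20 nM G9a for 15 min, after which biotinylated H3K9 peptide (500 nM) and SAM (20 uM) started a 2 h room-temperature reaction. Monomethylated product was quantified by antibody-based AlphaScreen chemiluminescence.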
# HP1b chromo inh = inhibitors of HP1-beta chromodomain binding to methylated histone tails; Potency, µM (highest dose often 114 µM), for inactives: at the highest dose activity change, negative = inhibition, actives largely listed as inhibitors; 390,000 compounds, 0.56% hits; AlphaScreen HP1-beta / biotin-H3K9me3 peptide binding; P83916; further: nearly all actives have a fitted effect of over 70% in size
# Target sequence (P83916 whole entry, looked up): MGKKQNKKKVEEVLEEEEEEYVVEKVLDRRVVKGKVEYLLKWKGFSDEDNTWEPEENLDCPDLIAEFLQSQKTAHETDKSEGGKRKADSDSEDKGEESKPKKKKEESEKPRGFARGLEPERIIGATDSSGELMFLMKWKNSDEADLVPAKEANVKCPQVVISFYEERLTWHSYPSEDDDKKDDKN
#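 Compound inhibition of the preformed complex between 50 nM HP1-beta and 50 nM biotinylated H3K9me3 peptide was read by AlphaScreen. Buffer was PBS pH 7.4 with 0.01% Tween-20. Incubations ran 30 min at room temperature, with 10 ug/mL donor/acceptor beads.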
# Sfp inh = Sfp phosphopantetheinyl transferase inhibition; Q9F4F7; 310,000 compounds, 3.5% hits; AID 1490; Biochemical Sfp PPTase activity, qHTS; Potency, µM, inactives show largest response in the series, negative = inhibition, most hits filed as inhibitors;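 further: the enzyme is Sfp with the accession as filed and its product quenches rhodamine fluorescence; 0% = enzyme reaction without inhibitor and -100% = no enzyme wells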
#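 Buffer: 50 mM Hepes-Na pH 7.6, 10 mM MgCl2, 0.01% Nonidet P-40, 0.01% BSA. Enzyme 15 nM, pre-exposed to compound 15 min; substrates then added and fluorescence change tracked over 30 min.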
# * marks the source's active call; other numbers are inactive results; ? = inconclusive; nt = no result given; [ ] = remark or other dose. The call rests on the fitted dose curve; in most records, active means well fitted curve in the direction sought with a large enough effect; inconclusive means small, poorly fitted or top-dose-only effect, or another doubt; inactive means no such curve, though single readings can be large; an effect the other way counts as inactive or inconclusive. Potency means the concentration at half of the fitted maximal effect.
SMILES,JMJD2A Tudor inh,L3MBTL1 block,BAZ2B block,G9a block,HP1b chromo inh,Sfp inh
O=C(CSc1ccc2ccccc2c1)Nc1ncccn1,-6.8%,4.0%,-1.7%,44.7µM*,32.2%,8.5%
O=C(NCCCCNCCCNC(=O)c1ccccc1)c1ccccc1,-11.6%,-0.1%,nt,nt,19.1%,nt
O=C1CSC(=Nc2ccc(Cl)cc2)N1Cc1ccco1,-5.4%,5.7%,1.1%,8.2%[59 µM],42.0%,?
CNc1ccccc(C(=O)/C=C/c2ccccc2OC)c1=O,?,-5.4%,50.1µM*,4.47µM*,-25.1%,31.6µM*
O=C(Nc1cccc(S(=O)(=O)NC2=NCCCCC2)c1)C1COc2ccccc2O1 (stereo not given),?,-0.4%,56.2µM*,50.1µM*,-15.5%,20.3%
Cc1cc(NS(=O)(=O)c2ccc(NC(=O)COc3ccc(Br)cc3C)cc2)no1,-17.0%,nt,-6.9%,-11.2%[59 µM],10.6%,nt
O=C(NC(=S)NCc1ccncc1)c1ccccc1,-10.3%,4.1%,-4.5%,nt,22.3%,-1.5%
CC(=O)c1cccc(NS(=O)(=O)c2cc(-c3onc(C)c3C)ccc2C)c1,0.3%,nt,2.4%,4.9%[59 µM],34.4%,nt
CCCCCSc1nc2c(cnn2-c2ccc(F)cc2)c(=O)[nH]1,22.4µM*,nt,-12.0%,22.4%,15.1%,1.4%
CCOc1ccc(S(=O)(=O)NCC(c2ccco2)S(=O)(=O)c2ccc(F)cc2)cc1 (stereo not given),-21.4%,nt,-12.1%,-31.7%[59 µM],5.3%,nt
COc1ccc(Br)cc1C(=O)Nc1ccc(N2CCN(S(C)(=O)=O)CC2)cc1,1.9%,-16.7%,2.6%,5.2%[12.7 µM],9.0%,5.1%
CCC(Oc1ccccc1)C(=O)Nc1ccc(S(=O)(=O)Nc2cc(C)on2)cc1 (stereo not given),0.7%,nt,-20.7%,-4.1%,52.3%,23.0%
Cc1ccc(-c2c(C3C4C=CCC(C)C4C(=O)N3Cc3ccccc3)ccc3ccccc23)cc1 (stereo not given),-24.8%,nt,nt,nt,34.5%,5.8%
Cc1ccc(OCC(=O)Nc2ccccc2N2CCCC2)c(C)c1,-32.9%,-26.2%,70.8µM*,-8.3%[12.7 µM],12.7%,?
CCc1nnc(NC(=O)CSc2n[nH]c(-c3ccccc3O)n2)s1,4.1%,-2.2%,-25.0%,3.4%,45.4%,12.5%
CCOCCCNC(=O)c1cc2c(=O)n(C)c3ccccc3c2n1C,-13.5%,nt,-8.3%,10µM*,17.5%,nt
Cc1ccc(CN(CCO)CCO)cc1,-9.2%,-4.5%,4.2%,-1.9%[59 µM],38.1%,10.6%
C/C(=N\NC(=O)c1cccs1)C(C)(C)C,?,-1.0%,4.7%,-9.0%[59 µM],-1.1%,-3.5%
COc1cccc(C2Nc3cc(Cl)c(S(N)(=O)=O)cc3S(=O)(=O)N2)c1 (stereo not given),50.1µM*,nt,1.5%,1.1%[59 µM],-15.9%,4.2%
O=C1C(Cc2ccccc2)Nc2ncnc(N3CCOCC3)c2N1Cc1ccc(Cl)cc1 (stereo not given),?,-5.1%,-25.8%,4.47µM*,17.6%,nt
NC(=O)c1ccc([N+](=O)[O-])cc1SCc1ccccc1,-29.2%,-14.0%,?,39.8µM*,17.3%,-10.6%
Nc1c(S(=O)(=O)O)cc(NC(=O)c2ccccc2)c2c1C(=O)c1ccccc1C2=O,2.51µM*,nt,3.55µM*,?,?,?
O=C(O)C1CCC(=O)N1C(=O)OCc1ccccc1 (stereo not given),-0.7%,-9.0%,18.0%,70.8µM*,38.5%,10.8%
O=C1CC(c2ccccc2)c2cc(O)ccc2O1 (stereo not given),?,-1.2%,2.3%,3.55µM*,-14.0%,?
CCOC(=O)C1CCCN(c2c(C(=O)c3ccc(C)cc3)cnc3ccc(OCC)cc23)C1 (stereo not given),35.5µM*,nt,50.1µM*,1.41µM*,-16.5%,nt
SMILES,JMJD2A Tudor inh,L3MBTL1 block,BAZ2B block,G9a block,HP1b chromo inh,Sfp inh
O=C1/C(=C/c2ccc(F)cc2)CCC1C1CCCC1 (stereo not given),20.6%,2.0%,9.3%,-0.4%[59 µM],49.4%,-0.4%
COc1ccc(C(=O)CCS(=O)(=O)c2ccc(C)cc2)cc1OC,-18.5%,nt,3.4%,-22.1%,48.9%,3.8%
Cc1cccc(C)c1OCC(=O)N(Cc1ccc(Cl)cc1)CC1CCCO1 (stereo not given),11.9%,nt,42.1%,15.8%[59 µM],53.6%,nt
CCCC1=NN(c2ccc([N+](=O)[O-])cc2)C(=O)/C1=C/N(C)C,-16.4%,-7.2%,6.6%,-0.4%[59 µM],21.2%,79.4µM*
O=C(Nc1ccc(N2CCN(C(=O)c3ccccc3)CC2)cc1)c1ccc(Br)o1,-27.6%,-14.8%,?,31.6µM*,-2.4%,0.2%
COc1ccc(C(=O)Nc2ccc(N3CCOCC3)cc2)cc1OC,-9.8%,4.7%,7.1%,3.8%[59 µM],8.5%,6.7%
Cc1ccc(C)c2nc3sc(C(=O)O)cc3cc12,-4.9%,?,-14.5%,39.8µM*,37.0%,10.6%
NNc1cc([N+](=O)[O-])cc2c1C(=O)N(Cc1ccccc1)S2=O (stereo not given),56.2µM*,-17.8%,?,2.82µM*,-1.8%,22.4µM*
CCCN1Cc2cccc(C(=O)N3CCN(c4cc(Cl)ccc4C)CC3)c2C1=O,-9.0%,nt,15.4%,-80.1%,24.8%,2.7%
COC(=O)c1cc(CN2CCN(c3ccccc3)CC2)ccc1O,-21.6%,1.1%[2.29 µM],-35.1%,25.0%[0.501 µM],26.8%,-2.4%
COC(=O)CCCC1=CC2=CC(=O)C(C)(OC(=O)CCc3ccccc3)C(=O)C2=CO1 (stereo not given),79.4µM*,nt,56.2µM*,-36.2%[59 µM],-22.0%,-22.2%
CCOC(=O)c1ccc(CC(=O)c2ccc(O)cc2O)o1,-13.0%,nt,-8.2%,22.4µM*,39.1%,1.0%
CO[C@@H]1COC(=O)[C@H](COCc2ccccc2)NC(=O)C/C=C\[C@@H](C)[C@H](OC)COC(=O)[C@@H](C)NC(=O)C/C=C\[C@H]1C,nt,nt,nt,nt,nt,12.4%
